Of roughly 8,800 targets only a part is listed; those with a hit were picked by preference. About 0.5% of all pairs of compound and target were hits. Unmarked numbers belong to inactive results.
Assays:
Test in all cases: log2 fold change, soluble protein after heating vs DMSO (PISA); higher = thermal stabilisation; K562 lysate, 10 uM; active = over 0.2 and 3.5 SD of the protein, either way, in both replicates (recomputed)
ibrutinib = compound: C=CC(=O)N1CCC[C@@H](n2nc(-c3ccc(Oc4ccccc4)cc3)c3c(N)ncnc32)C1 [ibrutinib]
Method in brief: (§1)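 The values are log-two fold changes in thermal stability compared with solvent controls and come from duplicates. They were obtained by TMTpro 16plex LC-MS/MS, with channel sums equalised, on the supernatant after 21,000xg for 90 min. That supernatant came from crude K562 extract at 1 mg/mL protein treated with 10 μM compound for 30 min, heated for 3 min across 48°C-58°C, pooled and brought to 0.5% NP-40 at 4°C.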

[1] = compound: CC(=O)c1cnc2ccc(-c3cc(Cl)c(O)c(Cl)c3)nc2c1N[C@H]1CC[C@H](CN(C)C)CC1
Method in brief: as §1

ralimetinib = compound: CC(C)(C)Cn1c(N)nc2ccc(-c3[nH]c(C(C)(C)C)nc3-c3ccc(F)cc3)nc21 [ralimetinib]
Method in brief: as §1

[2] = compound: CC(C)(O)CC(=O)NCCn1ccc2ncnc(Nc3ccc(Oc4cccc(C(F)(F)F)c4)c(Cl)c3)c21
Method in brief: as §1

[3] = compound: CC(C)C1=C2N=C(C=C(N2N=C1)NCC3=CC=CC=C3)NCCCCCCN
Method in brief: as §1

[4] = compound: CC1=C(C(CC(=O)N1)C2=CC=C(C=C2)C(F)(F)F)C(=O)NC3=C(C=C4C(=C3)C=NN4)F
Method in brief: as §1

[5] = compound: CC1=C(C2=C(C=C1)C(=O)C3=CC=CC=C3N2CCCN)C
Method in brief: as §1

[6] = compound: CC1=C(C=C(C=C1)NC(=O)C2=CC(=CC=C2)C(C)(C)C#N)NC3=CC4=C(C=C3)N=CN(C4=O)C
Method in brief: as §1

[7] = compound: CC1=C(C=C(C=C1)NC(=O)C2=CC(=CC=C2)N(C)C)NC(=O)C3=CC=C(C=C3)O
Method in brief: as §1

[8] = compound: CC1=CC=C(C=C1)SC2=C3C=C(SC3=CN=C2)C(=O)N
Method in brief: as §1

Chain of UniProt Q8NF37 (Q8NF37 whole entry, looked up): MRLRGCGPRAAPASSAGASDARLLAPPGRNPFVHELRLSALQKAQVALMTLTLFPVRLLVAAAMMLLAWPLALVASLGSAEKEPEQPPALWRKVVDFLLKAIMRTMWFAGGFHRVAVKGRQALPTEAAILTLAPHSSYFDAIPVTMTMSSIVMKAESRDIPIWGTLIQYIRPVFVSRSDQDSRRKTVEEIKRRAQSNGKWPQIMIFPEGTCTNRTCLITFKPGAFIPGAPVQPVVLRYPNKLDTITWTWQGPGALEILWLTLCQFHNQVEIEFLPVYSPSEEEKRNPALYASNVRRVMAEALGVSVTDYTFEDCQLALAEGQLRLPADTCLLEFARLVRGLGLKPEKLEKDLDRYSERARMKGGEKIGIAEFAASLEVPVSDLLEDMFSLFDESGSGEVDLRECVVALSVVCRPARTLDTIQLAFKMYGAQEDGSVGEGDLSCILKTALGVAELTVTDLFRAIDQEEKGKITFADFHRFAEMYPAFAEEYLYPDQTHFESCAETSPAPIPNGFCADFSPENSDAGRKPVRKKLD
Chain of UniProt Q71F56 (Q71F56 whole entry, looked up): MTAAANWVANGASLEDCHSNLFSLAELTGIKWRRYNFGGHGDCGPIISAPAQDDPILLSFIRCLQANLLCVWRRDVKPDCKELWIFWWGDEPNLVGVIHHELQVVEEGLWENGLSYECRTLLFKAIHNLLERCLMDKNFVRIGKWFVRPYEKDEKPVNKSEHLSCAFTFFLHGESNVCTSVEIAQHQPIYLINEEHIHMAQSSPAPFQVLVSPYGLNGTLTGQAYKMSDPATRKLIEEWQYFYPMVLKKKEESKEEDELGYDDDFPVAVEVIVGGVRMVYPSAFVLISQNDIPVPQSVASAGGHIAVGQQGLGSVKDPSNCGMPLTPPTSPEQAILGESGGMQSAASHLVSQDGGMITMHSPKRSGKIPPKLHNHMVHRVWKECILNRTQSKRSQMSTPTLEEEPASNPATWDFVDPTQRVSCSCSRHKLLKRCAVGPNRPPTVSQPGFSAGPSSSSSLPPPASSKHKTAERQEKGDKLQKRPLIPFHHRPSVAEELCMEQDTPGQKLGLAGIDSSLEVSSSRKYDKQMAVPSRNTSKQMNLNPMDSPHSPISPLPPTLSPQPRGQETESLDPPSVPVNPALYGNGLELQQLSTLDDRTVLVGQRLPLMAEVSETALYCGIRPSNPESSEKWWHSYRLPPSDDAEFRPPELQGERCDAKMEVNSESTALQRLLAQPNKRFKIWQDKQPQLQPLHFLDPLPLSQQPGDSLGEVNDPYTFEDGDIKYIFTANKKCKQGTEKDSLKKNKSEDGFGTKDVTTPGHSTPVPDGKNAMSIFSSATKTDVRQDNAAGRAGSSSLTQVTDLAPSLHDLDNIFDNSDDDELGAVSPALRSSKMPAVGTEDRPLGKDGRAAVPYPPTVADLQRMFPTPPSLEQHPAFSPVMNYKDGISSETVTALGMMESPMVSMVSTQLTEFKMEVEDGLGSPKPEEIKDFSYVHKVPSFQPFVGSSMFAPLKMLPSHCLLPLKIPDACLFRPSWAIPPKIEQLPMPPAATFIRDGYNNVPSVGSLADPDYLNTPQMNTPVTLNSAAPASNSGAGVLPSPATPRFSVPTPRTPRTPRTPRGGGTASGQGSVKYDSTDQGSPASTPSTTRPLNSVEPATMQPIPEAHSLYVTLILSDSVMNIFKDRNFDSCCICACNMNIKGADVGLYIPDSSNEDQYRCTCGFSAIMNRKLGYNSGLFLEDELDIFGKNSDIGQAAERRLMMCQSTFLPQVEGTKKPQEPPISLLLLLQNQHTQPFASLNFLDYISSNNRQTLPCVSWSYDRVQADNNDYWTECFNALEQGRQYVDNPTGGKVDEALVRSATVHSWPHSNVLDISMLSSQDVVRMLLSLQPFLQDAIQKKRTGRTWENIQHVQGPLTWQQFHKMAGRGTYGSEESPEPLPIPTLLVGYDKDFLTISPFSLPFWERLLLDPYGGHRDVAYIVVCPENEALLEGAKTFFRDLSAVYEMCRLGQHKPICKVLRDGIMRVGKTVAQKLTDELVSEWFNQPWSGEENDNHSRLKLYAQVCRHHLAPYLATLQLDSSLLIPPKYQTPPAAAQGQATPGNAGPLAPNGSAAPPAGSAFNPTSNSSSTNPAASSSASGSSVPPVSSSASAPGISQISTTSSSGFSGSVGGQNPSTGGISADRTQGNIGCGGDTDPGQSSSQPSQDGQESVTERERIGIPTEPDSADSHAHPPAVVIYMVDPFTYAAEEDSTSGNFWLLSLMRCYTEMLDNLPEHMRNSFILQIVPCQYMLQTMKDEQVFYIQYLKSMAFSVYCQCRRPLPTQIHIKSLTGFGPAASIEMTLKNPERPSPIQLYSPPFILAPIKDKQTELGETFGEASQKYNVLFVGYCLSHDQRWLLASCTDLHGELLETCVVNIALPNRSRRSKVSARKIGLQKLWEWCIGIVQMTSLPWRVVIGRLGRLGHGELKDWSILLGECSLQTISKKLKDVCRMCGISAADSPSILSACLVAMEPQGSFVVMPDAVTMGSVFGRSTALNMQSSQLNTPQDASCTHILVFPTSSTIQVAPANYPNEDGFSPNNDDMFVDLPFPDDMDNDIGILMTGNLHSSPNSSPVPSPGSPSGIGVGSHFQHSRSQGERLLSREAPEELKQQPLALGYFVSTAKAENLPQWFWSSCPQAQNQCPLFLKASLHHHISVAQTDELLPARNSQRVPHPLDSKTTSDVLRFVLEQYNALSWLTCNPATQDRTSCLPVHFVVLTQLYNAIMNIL
Chain of UniProt P11279 (P11279 whole entry, looked up): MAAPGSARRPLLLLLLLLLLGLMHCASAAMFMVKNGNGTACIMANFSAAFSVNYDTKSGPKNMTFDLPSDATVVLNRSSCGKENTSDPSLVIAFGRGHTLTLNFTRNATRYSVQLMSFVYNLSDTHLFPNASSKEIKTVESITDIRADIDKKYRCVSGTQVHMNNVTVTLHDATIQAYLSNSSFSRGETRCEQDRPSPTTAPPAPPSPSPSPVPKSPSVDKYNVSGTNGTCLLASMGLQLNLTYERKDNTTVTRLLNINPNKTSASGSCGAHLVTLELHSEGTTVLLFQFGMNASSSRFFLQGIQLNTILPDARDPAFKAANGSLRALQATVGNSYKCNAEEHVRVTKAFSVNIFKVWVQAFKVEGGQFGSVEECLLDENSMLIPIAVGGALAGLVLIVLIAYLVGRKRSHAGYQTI
Chain of UniProt Q5SRI9 (Q5SRI9 whole entry, looked up): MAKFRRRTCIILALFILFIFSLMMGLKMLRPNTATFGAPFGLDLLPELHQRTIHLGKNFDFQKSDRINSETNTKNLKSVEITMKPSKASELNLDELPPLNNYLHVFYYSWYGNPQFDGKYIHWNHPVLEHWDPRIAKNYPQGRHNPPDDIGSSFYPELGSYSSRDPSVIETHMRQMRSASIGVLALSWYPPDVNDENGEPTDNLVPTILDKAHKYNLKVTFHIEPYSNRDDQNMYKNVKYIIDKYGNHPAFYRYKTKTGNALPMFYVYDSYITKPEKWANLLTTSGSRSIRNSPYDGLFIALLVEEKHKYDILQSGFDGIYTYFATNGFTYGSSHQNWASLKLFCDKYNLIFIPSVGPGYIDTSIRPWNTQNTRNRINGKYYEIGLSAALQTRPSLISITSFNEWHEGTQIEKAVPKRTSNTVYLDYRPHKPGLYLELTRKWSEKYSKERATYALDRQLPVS
Chain of UniProt P45983 (P45983 whole entry, looked up): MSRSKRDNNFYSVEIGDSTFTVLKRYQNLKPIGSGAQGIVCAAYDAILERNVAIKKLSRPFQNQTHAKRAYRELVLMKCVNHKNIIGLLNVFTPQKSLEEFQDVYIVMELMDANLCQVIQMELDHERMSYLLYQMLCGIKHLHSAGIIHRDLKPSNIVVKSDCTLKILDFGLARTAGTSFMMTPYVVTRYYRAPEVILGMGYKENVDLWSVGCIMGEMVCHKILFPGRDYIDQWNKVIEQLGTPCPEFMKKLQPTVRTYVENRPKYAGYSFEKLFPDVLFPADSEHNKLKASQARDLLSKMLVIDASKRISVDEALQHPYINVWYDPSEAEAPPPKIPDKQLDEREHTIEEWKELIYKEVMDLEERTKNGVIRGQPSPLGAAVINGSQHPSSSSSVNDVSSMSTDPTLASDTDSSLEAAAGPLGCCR
Chain of UniProt Q14657 (Q14657 whole entry, looked up): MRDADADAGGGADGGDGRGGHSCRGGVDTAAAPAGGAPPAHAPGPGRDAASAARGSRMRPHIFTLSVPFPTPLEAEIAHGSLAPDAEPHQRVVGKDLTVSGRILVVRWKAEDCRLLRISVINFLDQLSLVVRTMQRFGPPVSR
Chain of UniProt Q9H089 (Q9H089 whole entry, looked up): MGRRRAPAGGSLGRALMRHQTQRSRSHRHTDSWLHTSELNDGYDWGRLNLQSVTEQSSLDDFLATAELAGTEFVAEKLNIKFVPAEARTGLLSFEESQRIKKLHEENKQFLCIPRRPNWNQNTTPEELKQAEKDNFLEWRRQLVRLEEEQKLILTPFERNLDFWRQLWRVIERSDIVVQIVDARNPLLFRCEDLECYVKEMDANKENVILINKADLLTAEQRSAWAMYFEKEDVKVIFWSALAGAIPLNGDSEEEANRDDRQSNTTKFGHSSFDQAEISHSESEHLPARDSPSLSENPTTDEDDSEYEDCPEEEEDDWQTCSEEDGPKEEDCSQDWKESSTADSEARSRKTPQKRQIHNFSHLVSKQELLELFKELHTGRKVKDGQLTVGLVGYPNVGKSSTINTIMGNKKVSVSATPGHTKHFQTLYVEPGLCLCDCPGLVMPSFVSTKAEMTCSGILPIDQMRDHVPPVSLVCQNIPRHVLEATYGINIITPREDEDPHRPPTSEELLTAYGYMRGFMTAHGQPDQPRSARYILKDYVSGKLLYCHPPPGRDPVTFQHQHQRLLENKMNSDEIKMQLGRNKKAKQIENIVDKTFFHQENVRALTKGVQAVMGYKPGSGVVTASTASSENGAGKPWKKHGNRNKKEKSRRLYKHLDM
Chain of UniProt O15243 (O15243 whole entry, looked up): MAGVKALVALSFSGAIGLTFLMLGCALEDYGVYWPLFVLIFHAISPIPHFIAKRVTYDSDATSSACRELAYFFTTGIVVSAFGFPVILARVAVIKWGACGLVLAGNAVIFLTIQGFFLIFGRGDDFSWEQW

Target	log2 fold change (ibrutinib)	log2 fold change [1]	log2 fold change (ralimetinib)	log2 fold change [2]	log2 fold change [3]	log2 fold change [4]	log2 fold change [5]	log2 fold change [6]	log2 fold change [7]	log2 fold change [8]
MPP1 (UniProt Q00013)	0.035	0.011	-0.01	-0.002	0.02	-0.019	0.018	0.022	0.012	-0.004
MAP4K4 isoform 6 (UniProt O95819)	0.056	0.001	-0.19	0.027	-0.021		-0.127		0.002	0.037
MAPK6 (UniProt Q16659)	0.07	0.025	0.004	-0.05	0.012	0	0	-0.006	0.029	0.021
MED13L (UniProt Q71F56)	0.047	-0.036	0.014	-0.016	0.005	-0.027	-0.036	0.007	0.015	-0.035
LSG1 (UniProt Q9H089)	-0.083	-0.033	0.026	0.052	0.032	0.004	-0.187	0.012	0.013	0.031
LAMP1 (UniProt P11279)	0.034	-0.031	-0.003	-0.11	0.008	0.01	0.003	0.022	-0.04	-0.032
MRPL27 (UniProt Q9P0M9)	-0.046	-0.057	0.023	-0.025	0.106	0.002	-0.195	-0.028	0.1	0.079
MAPK8 isoform 3 (UniProt P45983)	0.038	0.445 (active)	0.294	0.025	0.035	-0.057	-0.017	0.013	0.047	-0.012
MAST2 (UniProt Q6P0Q8)	0.136	0.054	0.033	-0.084	0.071		-0.157	0.03	0.031	-0.022
MOSPD2 (UniProt Q8NHP6)	-0.023	0.019	0.023	0.067	0.028	-0.049	0.009	-0.037	-0.012	0.017
LSS (UniProt P48449)	-0.009	-0.018	0.14	0.072	0.026	0.013	-0.131	-0.003	-0.04	-0.065
LIMK1 (UniProt P53667)	0.546 (active)	-0.04	-0.125	-0.161		-0.067	0.026	-0.085	0.059	-0.148
LARS (UniProt Q9P2J5)	-0.021	-0.003	0.023	0.048	0.021	-0.001	-0.017	-0.041	0.029	0.022
LEPROT (UniProt O15243)	0.005	-0.273	-0.034	0.054	0.267			0.181	0.016	0
MARK1 (UniProt Q9P0L2)	-0.006	-0.054	0.078	0.046	0.021	0.011	0.021	0.07	0.04	0.007
MAP4 (UniProt E7EVA0)	0.001	-0.009	-0.038	-0.185	0.036	-0.058	0.008	0.131	0.005	-0.027
MME (UniProt P08473)	0.286	-0.093	-0.117	-0.156	-0.012	-0.024	-0.23	0.007	-0.025	-0.043
MRPL12 (UniProt P52815)	0.082	-0.05	0.006	-0.013	-0.029	-0.042	0	0.026	0.012	0.076
KIF2A isoform 4 (UniProt O00139)	0.031	0	0.017	0.009	0.002	-0.01	-0.002	-0.02	0.032	0.018
MAP4K5 (UniProt Q9Y4K4)	0.029	0.108	0.039	0.002	0.098	-0.003	0.009	0	0.021	0.025
MANEA (UniProt Q5SRI9)	0	0.038	0.024	-0.1	0.041		-0.009	0.037	0.114	0.068
LZTS1 (UniProt Q9Y250)	0.104	-0.008	0.049	-0.176	0.116	-0.028	-0.233	0.705	-0.111	-0.007
LPCAT1 (UniProt Q8NF37)	0.175	-0.021	0	-0.142	-0.036	0.066	-0.011	0.003	-0.016	-0.019
MAT2B (UniProt Q9NZL9)	0	-0.008	-0.005	-0.006	-0.002	-0.023	0.016	0.015	-0.013	-0.005
LETM1 (UniProt O95202)	-0.006	-0.001	0.007	0.002	0.045	-0.026	0.026	0.036	0	0.037
LAGE3 (UniProt Q14657)	0.047	0.002	0.012	0	-0.004	-0.147	-0.098	-0.002	0.031	0.046
KNOP1 (UniProt Q1ED39)	-0.079	-0.096	-0.096	-0.133	-0.031	0.052	-0.114	0.155	-0.033	-0.118
MCMBP (UniProt Q9BTE3)	0.001	-0.007	0.016	0.038	-0.009	0	0.008	0.008	0.011	0.014
MAP4K2 (UniProt Q12851)	-0.036	0.337	-0.029	0.108	0.04		-0.144	0.058	0.209	-0.207
MRPL35 (UniProt Q9NZE8)	-0.019	-0.014	0.041	0.047	0.013	-0.012	-0.108	-0.032	0.032	0.01
